Here are results for 57 compounds from PubChem BioAssay (Tox21).

Inconclusive results are not listed. Entries that show only a call come without a potency. Values without a mark were called inactive. The source made the active and inactive calls. Calls follow the shape of the dose curve; as a rule, active = well fitted cell-killing curve with a large enough effect in the repeat runs; inconclusive = weak or mixed curves, or effect the other way; inactive = flat fitted curve, though single readings scatter.

Test [1] in a line: cAMP Responsive Elements (CRE) small molecule antagonists, cell-based qHTS assay: qHTS cell viability counter screen (AID 2060913). Also: nearly all actives have a fitted effect of over 40% in size. The essentials:
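Cytotoxicity read in the same wells as the CRE-bla HEK293T antagonist assay: after 3 h compound with 0.25 uM NKH477 final and 2 h beta-lactamase substrate, CellTiter-Glo luminescence measured.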
A general note: qHTS replaces the single test concentration by a dilution series.

The nature of test [2]: cAMP Responsive Elements (CRE) small molecule agonists, cell-based qHTS assay: qHTS cell viability counter screen (AID 2060914).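 Also: viability read after 3 h of compound exposure; nearly all actives have a fitted effect of over 50% in size.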 The essentials:
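HEK 293T CRE-bla; DMEM + 10% dialyzed FBS, 25 mM HEPES; 18 h pre-incubation; compound 3 h, 37 °C/5% CO2; CellTiter-Glo added after reporter read; luminescence after 30 min RT.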

Take `Cc1cccc(C)c1NC(=O)CN1CCCCCC1`: the Potency entry in test [1] and in test [2] was “inactive” throughout.
On to `C[C@@H]1CC[C@H]2C(C)(C)[C@H]3C[C@@]12CC[C@@]3(C)O`, for which the Potency entry in test [1] and in test [2] was “inactive” each time.
With `COC(=O)[C@H]1[C@H]2C[C@@H]3c4[nH]c5cc(OC)ccc5c4CCN3C[C@H]2C[C@@H](OC(=O)c2cc(OC)c(OC)c(OC)c2)[C@@H]1OC`, the Potency entry in test [1] and in test [2] was “inactive” throughout.
`CCCCCCCCCCCCCCO`: the Potency result in test [1] and in test [2] was “inactive” in each case.
Turning to `C[C@@H](O)[C@H]1C(=O)N2C(C(=O)O)=C(S[C@@H]3CN[C@H](CNS(N)(=O)=O)C3)[C@H](C)[C@H]12`, the Potency result in test [1] and in test [2] was “inactive” in each case.
Turning to `O=C(c1ccc(O)cc1)c1ccc(Cl)cc1`, the Potency result in test [1] and in test [2] was “inactive” each time.
Regarding `CC(C)COC(=O)COc1cc(Cl)c(Cl)cc1Cl`, the Potency result in test [1] and in test [2] was “inactive” throughout.
For the compound `CCCCCCCCCCCCCCCC/C=C/C1CC(=O)OC1=O` (centres undefined), the Potency result in test [1] and in test [2] was “inactive” each time.
Take `O=C(c1ccc(O)cc1)c1ccc(O)cc1`: the Potency entry in test [1] and in test [2] was “inactive” in each case.
Consider `CCCCCC(C)N` (centres undefined), for which the Potency result in test [1] and in test [2] was “inactive” each time.
As to `CCCCCCCCCC(C)C=O` (centres undefined), the Potency result in test [1] and in test [2] was “inactive” throughout.
In the case of `CC(=O)N(c1onc(C)c1C)S(=O)(=O)c1ccc(N)cc1`, the Potency entry in test [1] and in test [2] was “inactive” throughout.
In the case of `CCCCN(CCCC)C(C(N)=O)c1ccc(OC)cc1` (centres undefined), the Potency result in test [1] and in test [2] was “inactive” throughout.
Regarding `CCCCNC(N)=O`, the Potency result in test [1] and in test [2] was “inactive” in each case.
Turning to `OC[C@]1(O)OC[C@@H](O)[C@H](O)[C@@H]1O`, the Potency entry in test [1] and in test [2] was “inactive” in each case.
For the compound `CC[C@H](C)C(=O)O[C@H]1C[C@@H](C)C=C2C=C[C@H](C)[C@H](CC[C@@H]3C[C@@H](O)CC(=O)O3)[C@H]21`, the Potency result in test [1] and in test [2] was “inactive” in each case.
Consider `CC(=O)C=O`, for which the Potency entry in test [1] and in test [2] was “inactive” in each case.
As to `C[N+]1(C)CCC(OC(=O)C(O)(c2ccccc2)C2CCCC2)C1` (centres undefined), the Potency entry in test [1] and in test [2] was “inactive” in each case.
As for `CC(C)(C)c1ccc(O)c(O)c1`, the Potency entry in test [1] and in test [2] was “inactive” throughout.
With `C=C(C)[C@@H]1CCC2=CCC[C@@H](C)[C@]2(C)C1`, the Potency result in test [1] and in test [2] was “inactive” in each case.
Consider `CC(=O)C1(C)CC2=C(CCCC2(C)C)CC1C` (centres undefined), for which the Potency result in test [1] and in test [2] was “inactive” each time.
As to `CCCC1O[C@@H]2C[C@H]3[C@@H]4CCC5=CC(=O)C=C[C@]5(C)[C@H]4[C@@H](O)C[C@]3(C)[C@]2(C(=O)CO)O1` (some centres undefined), the Potency entry in test [1] and in test [2] was “inactive” each time.
Consider `CCCC(C)=O`, for which the Potency result in test [1] and in test [2] was “inactive” each time.
On to `Cn1cnc2c(=O)[nH]c(N)nc21`, for which the Potency entry in test [1] and in test [2] was “inactive” throughout.
On to `CC(=O)[C@H]1[C@H](C#N)C[C@H]2[C@@H]3CC=C4C[C@@H](O)CC[C@]4(C)[C@H]3CC[C@@]21C`, for which the Potency entry in test [1] and in test [2] was “inactive” in each case.
`CC1(C)O[C@@H]2C[C@H]3[C@@H]4C[C@H](F)C5=CC(=O)CC[C@]5(C)[C@H]4[C@@H](O)C[C@]3(C)[C@]2(C(=O)CO)O1`: the Potency entry in test [1] and in test [2] was “inactive” each time.
Consider `CCC(C=O)CC`, for which the Potency result in test [1] and in test [2] was “inactive” each time.
Turning to `CN(C)CCc1c[nH]c2ccc(C[C@H]3COC(=O)N3)cc12`, the Potency entry in test [1] and in test [2] was “inactive” throughout.
For `CCCCCCCCCCCCCOP(=O)(O)O`, the Potency entry in test [1] and in test [2] was “inactive” each time.
In the case of `CC(c1cc(C(C)(C)C)cc(C(C)(C)C)c1O)c1cc(C(C)(C)C)cc(C(C)(C)C)c1O`, the Potency result in test [1] and in test [2] was “inactive” each time.
For the compound `CN1CCN(CCCN2c3ccccc3Sc3ccc(Cl)cc32)CC1`, the Potency entry in test [1] and in test [2] was “inactive” each time.
On to `CC(C)=CCl`, for which the Potency result in test [1] and in test [2] was “inactive” in each case.
As to `CC(C)=CCC1=C(O)c2ccccc2C(=O)C1=O`, the Potency entry in test [1] and in test [2] was “inactive” throughout.
Consider `N#Cc1ccccc1O`, for which the Potency entry in test [1] and in test [2] was “inactive” in each case.
In the case of `Cc1ccc2n[nH]nc2c1`, the Potency result in test [1] and in test [2] was “inactive” throughout.
For `C=C(C)C(=O)OCCOP(=O)(O)OCCOC(=O)C(=C)C`, the Potency entry in test [1] and in test [2] was “inactive” each time.
Regarding `OCCNCc1ccccc1`, the Potency result in test [1] and in test [2] was “inactive” throughout.
As for `O=C1N(c2ccccc2)c2ccccc2C1(Cc1ccncc1)Cc1ccncc1`, the Potency entry in test [1] and in test [2] was “inactive” throughout.
Turning to `CCOCC(=O)O`, the Potency entry in test [1] and in test [2] was “inactive” each time.
`CC1(c2ccccc2)OC(C(=O)O)=CC1=O` (centres undefined): the Potency result in test [1] and in test [2] was “inactive” each time.
As to `O=C1OC(=O)C2C3C=CC(C3)C12` (centres undefined), the Potency entry in test [1] and in test [2] was “inactive” throughout.
`CN1C(CSCC(F)(F)F)Nc2cc(Cl)c(S(N)(=O)=O)cc2S1(=O)=O` (centres undefined): the Potency result in test [1] and in test [2] was “inactive” throughout.
In the case of `C=C(C)CNCC`, the Potency entry in test [1] and in test [2] was “inactive” throughout.
Turning to `CCOC(=O)C(C)(C)C`, the Potency result in test [1] and in test [2] was “inactive” throughout.
For the compound `COc1ccc2nc(S(=O)Cc3ncc(C)c(OC)c3C)[nH]c2c1` (centres undefined), the Potency entry in test [1] and in test [2] was “inactive” throughout.
As to `CC(C)(C)c1cc(CO)cc(C(C)(C)C)c1O`, the Potency entry in test [1] and in test [2] was “inactive” throughout.
Regarding `CC(C)NCCCC1(C(N)=O)c2ccccc2-c2ccccc21`, the Potency entry in test [1] and in test [2] was “inactive” throughout.
As to `CC(C)c1ccc2cc(C(C)C)ccc2c1`, the Potency entry in test [1] and in test [2] was “inactive” throughout.
On to `C=CCOC(=O)c1ccc(C(=O)OCC=C)c(C(=O)OCC=C)c1`, for which the Potency result in test [1] and in test [2] was “inactive” throughout.
Take `O=S1(=O)CC=CC1`: the Potency result in test [1] and in test [2] was “inactive” in each case.
In the case of `NS(=O)(=O)c1ccc(C(=O)O)cc1`, the Potency entry in test [1] and in test [2] was “inactive” throughout.
Turning to `COc1ccc(N=Nc2cc(C)c(N=Nc3ccc(S(=O)(=O)O)cc3)cc2OC)cc1`, the Potency entry in test [1] and in test [2] was “inactive” each time.
Take `CCCCC(CC)CN1C(=O)C2C3C=CC(C3)C2C1=O` (centres undefined): the Potency result in test [1] and in test [2] was “inactive” in each case.
Take `OCc1cc(C(O)CNCCCCCCOCCCCc2ccccc2)ccc1O` (centres undefined): the Potency entry in test [1] and in test [2] was “inactive” each time.
Turning to `CO[Si](OC)(OC)c1ccccc1`, the Potency result in test [1] and in test [2] was “inactive” each time.
On to `COc1cc2c3cc1Oc1cc(ccc1O)C[C@@H]1c4c(cc(OC)c(O)c4Oc4ccc(cc4)C[C@@H]3N(C)CC2)CC[N+]1(C)C`, for which the Potency result in test [1] and in test [2] was “inactive” throughout.
In the case of `NCCCN1CCN(CCCN)CC1`, the Potency result in test [1] and in test [2] was “inactive” in each case.
